# Results published in PubChem BioAssay AID488849 (National Center for Advancing Translational Sciences (NCATS), 2010).
# Several values for one entry are separate records, joined by “and”; a condition that tells them apart may be missing. Equal entries are not always repeated. Inconclusive results are not listed. Activity calls are given as the source filed them. Calls come from the whole dose curve; as a rule, active = well fitted activation curve with a large enough effect; inconclusive = small, poorly fitted or top-dose-only effect; inactive = flat fitted curve, though single readings scatter.
# Target: Lysosomal acid glucosylceramidase (Homo sapiens) (UniProt P04062)
# Experiment: qHTS Assay for Inhibitors and Activators of N370S glucocerebrosidase as a Potential Chaperone Treatment of Gaucher Disease: Activity in Non-Mutant Spleen Confirmation for Probe SAR
# Conditions: human spleen homogenate, 4-MU-beta-glucoside fluorescence; series mostly up to 57.5 µM
# Excerpt: NIH Chemical Genomics Center [NCGC] NIH Molecular Libraries Probe Production Centers Network [MLPCN] MLPCN Grant: MH086442-01 Assay Submitter (PI): Wei Zheng Glucocerebrosidase (GC) catalyzes the hydrolysis of beta-glucocerebroside to glucose and ceramide in lysosomes. Mutations in the glucocerebrosidase gene result in Gaucher disease, an autosomal recessive lysosomal storage disorder. Many of the mutations encountered in patients with Gaucher disease are missense alterations that may cause misfolding, decreased stability and/or mistrafficking of this lysosomal protein. […] These inhibitors include iminosugar analogs and three non-iminosugar inhibitors identified from a previous HTS of 62,000 compounds with the wild type recombinant enzyme. However, the enhancement of enzyme activity by the chaperone action of an enzyme inhibitor must be balanced against the direct inhibition of the enzyme. An enzyme activator could also function as a chaperone by binding to the enzyme and helping to correct its misfolding and mistrafficking. While activators for GC have not yet been identified, they may have better therapeutic potential than inhibitors. Therefore the discovery and development of chemical activators may provide a new strategy for the chaperone therapy. We have optimized a new assay using N370S mutant GC derived from the spleen of a Gaucher patient. […] In addition, the MLPCN compound library has expanded, which increases the chance of finding new and better probes. This confirmation assay tests for compound activity in spleen homogenate containing wildtype enzyme.
# NCGC Assay Protocol Summary: This is a fluorogenic enzyme assay with 4-methylumbelliferyl-beta-D-glucopyranoside as the substrate and wildtype glucocerebrosidase from human spleen homogenate as the enzyme preparation. Upon the hydrolysis of this fluorogenic substrate, the resulting product, […] which can be detected by a standard fluorescence plate reader. Data were normalized to the controls for basal activity (without enzyme) and 100% activity (with enzyme). The AC50 values were determined from concentration-response data modeled with the standard Hill equation. Assay buffer: 50 mM citric acid (titrated with potassium phosphate to pH 5.0), 100 mM potassium chloride, 10 mM sodium chloride, 1 mM magnesium chloride, 0.01% Tween-20. 1536-well assay protocol: (1) Add 2 ul/well of spleen homogenate (27 ug final) (2) Add 23 nL compounds in DMSO solution. The final titration was 0.5 nM to 58 uM. (3) Add 2 ul of substrate (1 mM final) (4) Incubate at 37C for 40 min. (5) Add 2 ul stop solution (1M NaOH and 1M Glycine mixture, pH 10) (6) Detect the assay plate in a ViewLux plate reader (PerkinElmer) with Ex=365 nm and Em=440nm. Keywords: Glucocerebrosidase, beta-glucosidase, Gaucher Disease, pharmacological chaperone, chaperone therapy, high throughput screening, glucocerebrosidase inhibitor, MLSMR, MLSCN, NIH Roadmap, qHTS and NCGC
# Lysosomal acid glucosylceramidase (Homo sapiens), sequence (P04062 whole entry, looked up): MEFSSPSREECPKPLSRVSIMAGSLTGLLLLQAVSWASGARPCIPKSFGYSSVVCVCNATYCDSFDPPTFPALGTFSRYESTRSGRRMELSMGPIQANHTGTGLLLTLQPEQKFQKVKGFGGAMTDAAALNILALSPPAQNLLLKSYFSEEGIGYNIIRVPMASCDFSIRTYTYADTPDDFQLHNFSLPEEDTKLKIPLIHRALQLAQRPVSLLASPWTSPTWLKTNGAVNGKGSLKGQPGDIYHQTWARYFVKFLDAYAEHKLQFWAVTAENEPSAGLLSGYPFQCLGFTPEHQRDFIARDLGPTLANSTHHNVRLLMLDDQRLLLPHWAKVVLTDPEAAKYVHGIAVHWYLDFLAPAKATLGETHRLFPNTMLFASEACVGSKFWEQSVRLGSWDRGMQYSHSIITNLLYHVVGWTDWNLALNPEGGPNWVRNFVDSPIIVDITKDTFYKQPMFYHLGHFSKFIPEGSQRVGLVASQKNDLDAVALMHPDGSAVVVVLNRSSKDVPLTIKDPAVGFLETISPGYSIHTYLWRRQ
row,Compound,Potency
1,Cc1cc(C)n2ncc(C(=O)Nc3ccc4c(c3)CCC4)c2n1,2.91 µM (active)
2,Cc1cc(C)n2ncc(C(=O)Nc3ccc4c(c3)OCCO4)c2n1,13 µM (active)
3,Cc1cc(C)n2ncc(C(=O)N3CCCC3)c2n1,inactive
4,Cc1cc(C)n2ncc(C(=O)Nc3ccc(C(F)(F)F)cc3)c2n1,1.46 µM (active)
5,O=C(Nc1ccccc1Sc1ccccc1)c1cnn2c1NC(=C1CC1)C=C2C(F)F,4.61 µM (active)
6,Cc1cc(C)n2ncc(C(=O)Nc3ccc(Br)cc3)c2n1,2.06 µM (active)
7,Cc1cc(C)n2ncc(C(=O)Nc3ccncc3)c2n1,inactive
8,CCc1ccc(NC(=O)c2cnn3c(C)cc(C)nc23)cc1,2.91 µM (active)
9,COc1ccc(NC(=O)c2cnn3c(C)cc(C)nc23)cc1,20.6 µM (active)
10,COc1ccc(NC(=O)c2cnn3c(C)cc(C)nc23)cc1OC,inactive
11,CC(=O)Nc1ccc(NC(=O)c2cnn3c(C)cc(C)nc23)cc1,inactive
12,CC(=O)Nc1ccccc1NC(=O)c1cnn2c(C)cc(C)nc12,inactive
13,Cc1cc(C)n2ncc(C(=O)NC3CCC(C(C)(C)C)CC3)c2n1 (stereo not drawn),11.6 µM (active) and 2.06 µM (active)
14,C#Cc1ccc(NC(=O)c2cnn3c(C)cc(C)nc23)cc1,0.41 µM (active)
15,Cc1cc(C)n2ncc(C(=O)NC(C)C)c2n1,inactive
16,Cc1ccc(NC(=O)c2cnn3c(C)cc(C)nc23)cc1,3.26 µM (active)
17,Cc1ccc(NC(=O)c2cnn3c(C)cc(C)nc23)c(C)c1,8.19 µM (active)
18,Cc1cc(C)n2ncc(C(=O)Nc3cccc(C#N)c3)c2n1,inactive
19,CNC(=O)c1cnn2c(C)cc(C)nc12,inactive
20,Cc1cc(C)n2ncc(C(=O)Nc3ccc(S(C)(=O)=O)cc3)c2n1,inactive
21,Cc1cc(C)n2ncc(C(=O)Nc3ccc(C)c(C)c3)c2n1,4.11 µM (active)
22,Cc1cc(C)n2ncc(C(=O)Nc3ccc4c(c3)OCO4)c2n1,13 µM (active)
23,Cc1cccc(NC(=O)c2cnn3c(C)cc(C)nc23)c1,8.19 µM (active)
